Source: PubChem BioAssay (NCI)
Compounds without any hit were thinned out: in the full panel of roughly 79,000, 15% have a hit. The source made the active and inactive calls. Cut-off read from the data, not from the text of the source: active = growth inhibition above about 70%; inactive = the rest.

Key:
[1] = NCI Yeast Anticancer Drug Screen. Data for the rad50 strain (AID 155);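 note: 0% = growth of vehicle-only cultures of the same strain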; settings: S. cerevisiae rad50 strain growth inhibition, stronger effect = higher value
In short: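 A DNA repair-deficient yeast mutant serves as the test organism; compound-induced growth inhibition is calculated against vehicle-treated cells.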

[2] = NCI Yeast Anticancer Drug Screen. Data for the mec2-1 strain (AID 157); settings: S. cerevisiae mec2-1 strain, stronger effect = higher value
In short: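 Each compound was tested on mec2-1 yeast, a strain altered in DNA damage repair or cell cycle control. Growth inhibition is reported relative to vehicle.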

[3] = NCI Yeast Anticancer Drug Screen. Data for the sgs1 mgt1 strain (AID 161);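 note: 0% = growth of cultures given vehicle only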; settings: S. cerevisiae sgs1 mgt1 strain, stronger effect = higher value
In short: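 Inhibition of yeast growth, normalised to vehicle-treated controls, is reported for a strain bearing genetic alterations in DNA damage repair.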

[4] = NCI Yeast Anticancer Drug Screen. Data for the cln2 rad14 strain (AID 165);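 note: 0% = growth equal to vehicle treated cultures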; settings: S. cerevisiae cln2 rad14 strain, stronger effect = higher value
In short: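 Test compounds were added to cln2 rad14 yeast cultures; inhibition of growth was then determined by comparison with vehicle treatment.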

[5] = NCI Yeast Anticancer Drug Screen. Data for the bub3 strain (AID 167); settings: S. cerevisiae bub3 mutant strain, stronger effect = higher value
In short: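 Inhibition values come from growth of compound-treated mutant yeast normalised to vehicle-treated controls.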

[6] = NCI Yeast Anticancer Drug Screen. Data for the mlh1 rad18 strain (AID 175); settings: S. cerevisiae mlh1 rad18 strain growth inhibition, stronger effect = higher value
In short: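 Inhibition values reflect reduced growth of mutant yeast versus vehicle-treated controls following compound exposure; the mutations affect DNA damage repair.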

[7] = at 5.0 µM (retest, dose inferred, filed as 0.5)
[8] = at 50.0 µM (retest, dose inferred, filed as 5.0)

Measured: growth inhibition

CCOC(=O)c1c(Cl)c(CC)c(N=[N+]=[N-])n2c1nc1ccccc12
inactive: [1]; [7] 8% | [1]; at 50.0 µM 58.9% | [2]; [7] 8% | [2]; at 50.0 µM 56.9% | [3]; [7] 10% | [3]; at 50.0 µM 60.1% | [4]; [7] 0% | [4]; [8] 63% | [4]; at 50.0 µM 69.6% | [5]; [7] 1% | [5]; at 50.0 µM 55% | [6]; [7] 9% | [6]; at 50.0 µM 64.6%
active: [1]; [8] 73% | [2]; [8] 79% | [3]; [8] 73% | [5]; [8] 74% | [6]; [8] 80%

C/C(=N/Nc1ccc([N+](=O)[O-])cc1[N+](=O)[O-])C1=CCC(C(C)(C)C)CC1 (configuration not stated)
inactive: [1]; [7] 7% | [1]; [8] 2% | [1]; at 50.0 µM -6.7% | [2]; [7] -4% | [2]; [8] -11% | [2]; at 50.0 µM -32.5% | [3]; [7] -5% | [3]; [8] 27% | [3]; at 50.0 µM -7.05% | [4]; [7] 4% | [4]; [8] -1% | [4]; at 50.0 µM 38.8% | [5]; [7] -3% | [5]; [8] -1% | [5]; at 50.0 µM -11.6% | [6]; [7] -7% | [6]; [8] -6% | [6]; at 50.0 µM 11.8%

CCCCCCCCCCCCCCCCN(CC)CC
active: [1]; [7] 99% | [1]; [8] 99% | [1]; at 50.0 µM 99.6% | [2]; [7] 99% | [2]; [8] 99% | [2]; at 50.0 µM 99.7% | [3]; [7] 99% | [3]; [8] 100% | [3]; at 50.0 µM 99.4% | [4]; [7] 97% | [4]; [8] 99% | [4]; at 50.0 µM 99.3% | [5]; [7] 98% | [5]; [8] 99% | [5]; at 50.0 µM 99.7% | [6]; [7] 99% | [6]; [8] 99% | [6]; at 50.0 µM 99.6%

CN=C(N)N/N=C(\C)c1ccc2c(c1)Cc1cc(/C(C)=N/NC(N)=NC)ccc1-2
active: [1]; [8] 94% | [1]; at 50.0 µM 87% | [2]; [8] 96% | [2]; at 50.0 µM 75.9% | [3]; [8] 98% | [3]; at 50.0 µM 83.2% | [4]; [8] 95% | [4]; at 50.0 µM 85.3% | [5]; [8] 96% | [5]; at 50.0 µM 86.1% | [6]; [8] 96% | [6]; at 50.0 µM 86.4%
inactive: [1]; [7] 63% | [2]; [7] 53% | [3]; [7] 45% | [4]; [7] 50% | [5]; [7] 54% | [6]; [7] 59%

COC(=O)c1ncc(Cl)cc1Cl
inactive: [1]; [7] 3% | [1]; [8] -4% | [1]; at 50.0 µM 59.9% | [2]; [7] 0% | [2]; [8] -7% | [2]; at 50.0 µM 39.8% | [3]; [7] 0% | [3]; [8] -7% | [3]; at 50.0 µM 58.8% | [4]; [7] 7% | [4]; [8] -7% | [4]; at 50.0 µM 22.1% | [5]; [7] 1% | [5]; [8] -19% | [5]; at 50.0 µM 38.4% | [6]; [7] 0% | [6]; [8] -1% | [6]; at 50.0 µM 46.4%

CC(C)(C)C(=O)/C=C/c1ccc2ccccc2n1
inactive: [1]; [7] -135% | [1]; [8] -119% | [1]; at 50.0 µM 44.4% | [2]; [7] -48% | [2]; [8] -51% | [2]; at 50.0 µM 51.1% | [3]; [7] -62% | [3]; [8] -35% | [3]; at 50.0 µM 34.5% | [4]; [7] -66% | [4]; [8] -75% | [4]; at 50.0 µM 8.6% | [5]; [7] -67% | [5]; [8] -73% | [5]; at 50.0 µM 34.1% | [6]; [7] -126% | [6]; [8] -120%
active: [6]; at 50.0 µM 77.8%

O=C(OCC1OC(c2nn[nH]n2)C(OC(=O)c2ccccc2)C1OC(=O)c1ccccc1)c1ccccc1 (configuration not stated)
inactive: [1]; [7] 17% | [1]; [8] 61% | [1]; at 50.0 µM 19% | [2]; [7] 4% | [2]; [8] 56% | [2]; at 50.0 µM 30.4% | [3]; [7] 19% | [3]; at 50.0 µM 43.8% | [4]; [7] 25% | [4]; at 50.0 µM 45.9% | [5]; [7] 17% | [5]; at 50.0 µM 66% | [6]; [7] 36% | [6]; [8] 66% | [6]; at 50.0 µM -33.6%
active: [3]; [8] 80% | [4]; [8] 70% | [5]; [8] 80%

[Cl][Pt+2]([Cl])([Cl])[Cl].[NH-]CC1(C[NH-])CCCC1
active: [1]; [7] 86% | [1]; [8] 99% | [1]; at 50.0 µM 90.2% | [2]; [8] 99% | [2]; at 50.0 µM 90.8% | [3]; [8] 86% | [3]; at 50.0 µM 90.3% | [4]; [8] 81% | [4]; at 50.0 µM 86% | [5]; [8] 88% | [5]; at 50.0 µM 93% | [6]; [8] 98% | [6]; at 50.0 µM 83.5%
inactive: [2]; [7] 68% | [3]; [7] 62% | [4]; [7] 57% | [5]; [7] 61% | [6]; [7] 56%

NC(CCC(=O)NC(CS(=O)(=O)O)C(=O)O)C(=O)O (configuration not stated)
active: [3]; at 50.0 µM 79.7% | [4]; at 50.0 µM 93.5% | [6]; at 50.0 µM 85.9%
inactive: [1]; [7] 1% | [1]; [8] 6% | [1]; at 50.0 µM 13.2% | [2]; [7] 3% | [2]; [8] 2% | [2]; at 50.0 µM 12.8% | [3]; [7] 3% | [3]; [8] 5% | [4]; [7] 3% | [4]; [8] 4% | [5]; [7] -3% | [5]; [8] -6% | [5]; at 50.0 µM 13.4% | [6]; [7] -3% | [6]; [8] -2%
